Inconclusive results are not listed. A call without a number means that no potency is given here. Active and inactive are the calls of the source. Calls follow the shape of the dose curve; as a rule, active = well fitted curve in the direction sought with a large enough effect; inconclusive = small, poorly fitted or top-dose-only effect, or another doubt; inactive = no such curve, though single readings can be large; an effect the other way counts as inactive or inconclusive.
Columns and labels:
[1] = Quantitative High-Throughput drug screen in 47 multiple myeloma cell lines against the NCATS MIPE library collection: FR4_PLB cell viability assay (AID 1918924; also: nearly all actives have a fitted effect of over 35% in size)
How it was run: (§1)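 Luminescent ATP measurement with CellTiter-Glo gives viability, scaled between DMSO-only wells (100%) and media-only wells (0%). Cells, 500 per well, faced library compounds for 48 hours at 37C.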

[2] = Quantitative High-Throughput drug screen in 47 multiple myeloma cell lines against the NCATS MIPE library collection: EJM_DSMZ cell viability assay (AID 1918926; also: nearly all actives have a fitted effect of over 30% in size)
How it was run: (§2)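 qHTS of the MIPE 4.0 collection: 500 myeloma cells/well, 48 h drug exposure at 37C in 5% CO2, then CellTiter-Glo for 5 min at room temperature before luminescence reading.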

[3] = Quantitative High-Throughput drug screen in 47 multiple myeloma cell lines against the NCATS MIPE library collection: AMO1_DSMZ cell viability assay (AID 1918927; also: nearly all actives have a fitted effect of over 30% in size)
How it was run: as §2

[4] = Quantitative High-Throughput drug screen in 47 multiple myeloma cell lines against the NCATS MIPE library collection: ARP1_JJKsccF8 cell viability assay (AID 1918928; also: nearly all actives have a fitted effect of over 40% in size)
How it was run: (§3)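 Luminescence from CellTiter-Glo, taken after 5 min at room temperature, reports cellular ATP as viability. Cells (500 per well) had been treated 48 h at 37 °C with MIPE 4.0 compounds, scaled between DMSO and medium-only controls.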

[5] = Quantitative High-Throughput drug screen in 47 multiple myeloma cell lines against the NCATS MIPE library collection: Karpas620_DSMZ cell viability assay (AID 1918959); also: nearly all actives have a fitted effect of over 30% in size
How it was run: as §1

[6] = Quantitative High-Throughput drug screen in 47 multiple myeloma cell lines against the NCATS MIPE library collection: KMM1_JCRB cell viability assay (AID 1918960); also: nearly all actives have a fitted effect of over 30% in size
How it was run: as §3

[7] = Quantitative High-Throughput drug screen in 47 multiple myeloma cell lines against the NCATS MIPE library collection: JIM1_ECACC cell viability assay (AID 1918964)
How it was run: as §2

[8] = Quantitative High-Throughput drug screen in 47 multiple myeloma cell lines against the NCATS MIPE library collection: INA6_PLB cell viability assay (AID 1918965; also: nearly all actives have a fitted effect of over 55% in size)
How it was run: (§4)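 Steps: seed 500 cells per well; pin-transfer MIPE 4.0 library; incubate 48 h at 37C, 5% CO2, humidified; add CellTiter-Glo, 5 min room temperature; read luminescence.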

[9] = Quantitative High-Throughput drug screen in 47 multiple myeloma cell lines against the NCATS MIPE library collection: ARD_JJKsccE7 cell viability assay (AID 1918929)
How it was run: as §2

[10] = Quantitative High-Throughput drug screen in 47 multiple myeloma cell lines against the NCATS MIPE library collection: Karpas417_ECACC cell viability assay (AID 1918961); conditions: Karpas417 myeloma viability, CellTiter-Glo ATP luminescence, 48 h; viability (% of DMSO): at 45.8 µM (top of the series)
How it was run: as §4

[11] = Quantitative High-Throughput drug screen in 47 multiple myeloma cell lines against the NCATS MIPE library collection: JIM3_ECACC cell viability assay (AID 1918963; also: nearly all actives have a fitted effect of over 35% in size)
How it was run: as §1

[12] = Quantitative High-Throughput drug screen in 47 multiple myeloma cell lines against the NCATS MIPE library collection: H1112_PLB cell viability assay (AID 1918967; also: nearly all actives have a fitted effect of over 30% in size)
How it was run: as §2

[13] = Quantitative High-Throughput drug screen in 47 multiple myeloma cell lines against the NCATS MIPE library collection: Karpas25_ECACC cell viability assay (AID 1918968; also: nearly all actives have a fitted effect of over 35% in size)
How it was run: as §2

[14] = Quantitative High-Throughput drug screen in 47 multiple myeloma cell lines against the NCATS MIPE library collection: KMS27_JCRB cell viability assay (AID 1918970); conditions: KMS27 myeloma cells, CellTiter-Glo ATP viability, 48 h; viability (% of DMSO): at 45.8 µM (top of the series); also: nearly all actives have a fitted effect of over 30% in size
How it was run: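 KMS27_JCRB myeloma cells, 500 per well, exposed 48 h at 37 C, 5% CO2 to MIPE 4.0 compounds. Viability from ATP by CellTiter-Glo luminescence, normalized to DMSO (100%) and medium-only (0%) wells.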

[15] = Quantitative High-Throughput drug screen in 47 multiple myeloma cell lines against the NCATS MIPE library collection: KHM11_PLB cell viability assay (AID 1918962); also: nearly all actives have a fitted effect of over 35% in size
How it was run: as §1

[16] = Quantitative High-Throughput drug screen in 47 multiple myeloma cell lines against the NCATS MIPE library collection: Delta47_JCRB cell viability assay (AID 1918925; also: nearly all actives have a fitted effect of over 45% in size)
How it was run: as §2

[17] = Quantitative High-Throughput drug screen in 47 multiple myeloma cell lines against the NCATS MIPE library collection: JJN3_DSMZ cell viability assay (AID 1918966; also: nearly all actives have a fitted effect of over 50% in size)
How it was run: as §2
Potency is read from the fitted curve at half-maximal effect.

OC1CCC(Nc2ncc3nc(Nc4c(F)cc(F)cc4F)n([C@@H]4CCOC4)c3n2)CC1 (stereo partly specified)
Potency [1]: inactive | Potency [2]: 0.0012 µM (active) | Potency [3]: 16.6 µM (active) | Potency [4]: 33.2 µM (active) | Potency [5]: inactive | Potency [6]: 11.8 µM (active) | Potency [7]: 16.6 µM (active) | Potency [8]: 14.8 µM (active)

C[C@@H]1C[C@H]2[C@@H]3CCC4=CC(=O)C=C[C@]4(C)[C@@]3(F)[C@@H](O)C[C@]2(C)[C@@]1(O)C(=O)CO
Potency [1]: inactive | Potency [2]: inactive | Potency [3]: inactive | Potency [4]: 0.0235 µM (active) | Potency [9]: 0.0093 µM (active) | Potency [5]: inactive | Potency [10]: 0.0418 µM (active) | Potency [11]: inactive | Potency [7]: inactive | Potency [8]: inactive | Potency [12]: inactive | Potency [13]: 0.0526 µM (active) | Potency [14]: inactive

COc1cc2ncn(-c3cc(OCc4ccccc4S(C)(=O)=O)c(C#N)s3)c2cc1OC
Potency [1]: inactive | Potency [2]: 3.72 µM (active) | Potency [3]: inactive | Potency [4]: inactive | Potency [9]: inactive | Potency [5]: inactive | Potency [6]: inactive | Potency [15]: inactive | Potency [11]: inactive | Potency [12]: 3.72 µM (active)

NC[C@H]1O[C@H](O[C@@H]2[C@@H](O)[C@@H](O[C@H]3O[C@H](CO)[C@@H](O)[C@H](N)[C@@H]3O)[C@H](N)C[C@@H]2N)[C@H](O)[C@@H](O)[C@H]1O
Potency [1]: inactive | Potency [2]: inactive | Potency [3]: inactive | Potency [9]: inactive | Potency [5]: inactive | Potency [6]: inactive | Potency [15]: inactive | Potency [11]: inactive | Potency [12]: inactive | Potency [13]: inactive | Potency [14]: inactive

CN(C)S(=O)(=O)c1ccc2c(c1)C(=Cc1cc3c([nH]1)CCCC3)C(=O)N2
Potency [1]: 2.35 µM (active) | Potency [16]: 2.96 µM (active) | Potency [5]: 1.87 µM (active) | Potency [6]: inactive | Potency [10]: 1.32 µM (active) | Potency [11]: 11.8 µM (active) | Potency [8]: 3.72 µM (active) | Potency [17]: 4.69 µM (active) | Potency [13]: 16.6 µM (active) | Potency [14]: 3.32 µM (active)

CNC(=O)c1cc(COc2nnc(Nc3ccc(Cl)cc3)c3ccoc23)ccn1
Potency [1]: 26.4 µM (active) | Potency [16]: inactive | Potency [3]: 5.26 µM (active) | Potency [6]: 9.35 µM (active) | Potency [11]: inactive | Potency [7]: inactive | Potency [8]: 13.2 µM (active) | Potency [17]: 29.6 µM (active) | Potency [12]: inactive | Potency [13]: inactive | Potency [14]: inactive

CNC1[C@H](O)C(O[C@@H]2C(O)C(O[C@H]3O[C@H]([C@@H](C)NC)CC[C@H]3N)[C@@H](N)C[C@H]2N)OC[C@]1(C)O (stereo partly specified)
Potency [1]: inactive | Potency [2]: inactive | Potency [3]: inactive | Potency [4]: inactive | Potency [9]: inactive | Potency [5]: inactive | Potency [6]: inactive | Potency [15]: inactive | Potency [11]: inactive | Potency [8]: inactive | Potency [12]: inactive | Potency [13]: inactive | Potency [14]: inactive

CCCCC(C)(C)[C@H](O)C=C[C@H]1[C@H](O)CC(=O)[C@H]1CC=CCCCC(=O)O
Potency [1]: inactive | Potency [2]: 5.9 µM (active) | Potency [4]: 23.5 µM (active) | Potency [9]: inactive | Potency [5]: inactive | Potency [11]: 20.9 µM (active) | Potency [7]: inactive | Potency [8]: 23.5 µM (active) | Potency [13]: 18.7 µM (active) | Potency [14]: inactive

CO[C@H]1O[C@@H]2O[C@@]3(C)CC[C@@H]4[C@@H](C)CC[C@@H]([C@H]1C)[C@@]24OO3
Potency [1]: inactive | Potency [2]: 1.48 µM (active) | Potency [3]: 1.87 µM (active) | Potency [4]: 16.6 µM (active) | Potency [6]: 1.32 µM (active) | Potency [8]: 0.469 µM (active) | Potency [17]: 5.9 µM (active) | Potency [12]: 7.43 µM (active) | Potency [13]: 1.18 µM (active)

Cc1cn([C@@H]2C[C@@H](O)[C@H](CO)O2)c(=O)[nH]c1=O
Potency [1]: inactive | Potency [2]: inactive | Potency [3]: inactive | Potency [4]: inactive | Potency [9]: inactive | Potency [5]: inactive | Potency [6]: inactive | Potency [10]: inactive | Potency [15]: inactive | Potency [11]: inactive | Potency [7]: inactive | Potency [8]: 0.0166 µM (active) | Potency [17]: inactive | Potency [12]: inactive | Potency [13]: inactive | Potency [14]: inactive

CCC(=C(c1ccc(O)cc1)c1ccc(OCCNC)cc1)c1ccccc1
Potency [1]: 26.4 µM (active) | Potency [16]: 5.9 µM (active) | Potency [3]: 20.9 µM (active) | Potency [5]: 26.4 µM (active) | Potency [11]: 20.9 µM (active) | Potency [8]: 2.64 µM (active) | Potency [17]: 18.7 µM (active) | Potency [12]: 23.5 µM (active) | Potency [13]: 18.7 µM (active)

CC=C(C(=CC)c1ccc(O)cc1)c1ccc(O)cc1
Potency [1]: 20.9 µM (active) | Potency [2]: inactive | Potency [3]: 16.6 µM (active) | Potency [9]: 23.5 µM (active) | Potency [5]: 16.6 µM (active) | Potency [6]: 20.9 µM (active) | Potency [15]: inactive | Potency [8]: 16.6 µM (active)

COc1ccnc(CS(=O)c2nc3ccc(OC(F)F)cc3[nH]2)c1OC (stereo unspecified)
Potency [1]: inactive | Potency [2]: inactive | Potency [3]: inactive | Potency [4]: inactive | Potency [5]: 29.6 µM (active) | Potency [6]: inactive | Potency [11]: inactive

N#Cc1c(N(CC(=O)O)CC(=O)O)sc(C(=O)O)c1CC(=O)O
Potency [1]: inactive | Potency [2]: inactive | Potency [3]: 8.33 µM (active) | Potency [10]: inactive | Potency [15]: inactive | Potency [7]: 5.9 µM (active) | Potency [8]: 14.8 µM (active) | Potency [13]: 18.7 µM (active)

OCCn1cc(-c2ccc3c(c2)CCC3=NO)c(-c2ccncc2)n1
Potency [1]: inactive | Potency [2]: inactive | Potency [4]: inactive | Potency [9]: 13.2 µM (active) | Potency [10]: 8.33 µM (active) | Potency [15]: 4.69 µM (active) | Potency [11]: inactive | Potency [17]: inactive | Potency [13]: 23.5 µM (active)

CCNC(=O)[C@H]1O[C@@H](n2cnc3c(N)nc(NCCc4ccc(CCC(=O)O)cc4)nc32)[C@H](O)[C@H]1O
Potency [1]: inactive | Potency [2]: 0.0332 µM (active) | Potency [3]: 0.105 µM (active) | Potency [9]: inactive | Potency [5]: inactive | Potency [6]: inactive | Potency [10]: 0.0296 µM (active) | Potency [15]: 0.0469 µM (active) | Potency [11]: inactive | Potency [7]: inactive | Potency [8]: 0.209 µM (active) | Potency [17]: 0.059 µM (active) | Potency [12]: inactive | Potency [13]: 0.105 µM (active)

Source: PubChem BioAssay (NCATS)
